Experimental data from article PMC11006913.
Where a chain is given by its changes, count along the chain named.

Columns and labels:
Assay in all cases: PBM; 200 nM protein, PBS
Settings in all cases: dsDNA, one strand shown
[1] = target: HESX1 (Homo sapiens, UniProt Q9UBX0 95-180, R165K)
[2] = target: HESX1 (Homo sapiens, UniProt Q9UBX0 95-180)
[3] = target: T1, NKX2-6 (Homo sapiens, UniProt A6NCS4 118-204, R150C)
T1 sequence: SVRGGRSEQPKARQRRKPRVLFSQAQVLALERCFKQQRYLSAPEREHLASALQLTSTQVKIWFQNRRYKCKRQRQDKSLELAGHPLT

[4] = target: HESX1 (Homo sapiens, UniProt Q9UBX0 95-180, R109Q)
[5] = target: HESX1 (Homo sapiens, UniProt Q9UBX0 95-180, P111T)
[6] = target: HESX1 (Homo sapiens, UniProt Q9UBX0 95-180, F115L)
[7] = target: ALX4 (Homo sapiens, UniProt Q9H161 200-286)
[8] = target: ALX4 (Homo sapiens, UniProt Q9H161 200-286, Q225E)
[9] = target: T2, PAX4 (Homo sapiens, UniProt O43316 9-242, R200K)
T2 sequence: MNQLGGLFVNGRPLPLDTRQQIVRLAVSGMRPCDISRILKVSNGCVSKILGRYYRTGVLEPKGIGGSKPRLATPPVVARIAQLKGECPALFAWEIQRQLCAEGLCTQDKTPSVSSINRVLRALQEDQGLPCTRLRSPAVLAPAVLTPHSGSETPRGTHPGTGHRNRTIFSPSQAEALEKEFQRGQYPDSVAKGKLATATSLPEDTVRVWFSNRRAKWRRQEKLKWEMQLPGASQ

[10] = target: PRRX1 (Homo sapiens, UniProt P54821 80-166, F113S)
[11] = target: T3, PAX4 (Homo sapiens, UniProt O43316 9-242)
T3 sequence: T2 sequence with K192R

[12] = target: ALX1 (Homo sapiens, UniProt Q15699 118-204, L144V)
[13] = target: ALX3 (Homo sapiens, UniProt O95076 139-225, N203Q)
[14] = target: T4, PAX4 (Homo sapiens, UniProt O43316 9-242, R200Q)
T4 sequence: T2 sequence with K192Q

[15] = target: SHOX (Homo sapiens, UniProt O15266 103-189, R173C)
[16] = target: ALX1 (Homo sapiens, UniProt Q15699 118-204, L144R)
[17] = target: T5, PAX4 (Homo sapiens, UniProt O43316 9-242, F177V)
T5 sequence: T2 sequence with F169V, K192R

[18] = target: ALX3 (Homo sapiens, UniProt O95076 139-225)
[19] = target: T6, PAX4 (Homo sapiens, UniProt O43316 9-242, F177Y)
T6 sequence: T2 sequence with F169Y, K192R

[20] = target: PROP1 (Homo sapiens, UniProt O75360 56-141)
[21] = target: PROP1 (Homo sapiens, UniProt O75360 56-141, R99H)
[22] = target: ALX3 (Homo sapiens, UniProt O95076 139-225, L168Q)
[23] = target: ALX3 (Homo sapiens, UniProt O95076 139-225, L168V)
[24] = target: PROP1 (Homo sapiens, UniProt O75360 56-141, F88S)
[25] = target: T7, PAX4 (Homo sapiens, UniProt O43316 9-242, R227W)
T7 sequence: T2 sequence with K192R, R219W

[26] = target: ALX1 (Homo sapiens, UniProt Q15699 118-204)
[27] = target: ALX3 (Homo sapiens, UniProt O95076 139-225, N203S)
[28] = target: PRRX1 (Homo sapiens, UniProt P54821 80-166)
[29] = target: HOXC10 (Homo sapiens, UniProt Q9NYD6 254-340)
[30] = target: MSX2 (Homo sapiens, UniProt P35548 130-214, R199I)
[31] = target: MSX2 (Homo sapiens, UniProt P35548 130-214)
[32] = target: MSX2 (Homo sapiens, UniProt P35548 130-214, F161Y)
MSX2 (Homo sapiens, UniProt P35548 130-214, F161Y), sequence (P35548 130-214 F161Y): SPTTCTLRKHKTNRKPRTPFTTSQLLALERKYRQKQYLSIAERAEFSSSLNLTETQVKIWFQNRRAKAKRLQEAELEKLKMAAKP

HESX1 (Homo sapiens, UniProt Q9UBX0 95-180, R109Q), sequence (Q9UBX0 95-180 R109Q): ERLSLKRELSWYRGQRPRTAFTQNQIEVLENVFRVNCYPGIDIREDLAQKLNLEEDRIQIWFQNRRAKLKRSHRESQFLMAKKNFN
HESX1 (Homo sapiens, UniProt Q9UBX0 95-180, F115L), sequence (Q9UBX0 95-180 F115L): as the sequence (Q9UBX0 95-180 R109Q) above, with Q15R, F21L counted along it
HESX1 (Homo sapiens, UniProt Q9UBX0 95-180, R165K), sequence (Q9UBX0 95-180 R165K): as the sequence (Q9UBX0 95-180 R109Q) above, with Q15R, R71K counted along it
ALX4 (Homo sapiens, UniProt Q9H161 200-286, Q225E), sequence (Q9H161 200-286 Q225E): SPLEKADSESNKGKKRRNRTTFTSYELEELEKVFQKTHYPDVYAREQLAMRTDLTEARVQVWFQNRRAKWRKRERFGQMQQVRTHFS
HESX1 (Homo sapiens, UniProt Q9UBX0 95-180), sequence (Q9UBX0 95-180): as the sequence (Q9UBX0 95-180 R109Q) above, with Q15R counted along it
HESX1 (Homo sapiens, UniProt Q9UBX0 95-180, P111T), sequence (Q9UBX0 95-180 P111T): as the sequence (Q9UBX0 95-180 R109Q) above, with Q15R, P17T counted along it
ALX4 (Homo sapiens, UniProt Q9H161 200-286), sequence (Q9H161 200-286): as the sequence (Q9H161 200-286 Q225E) above, with E26Q counted along it
ALX3 (Homo sapiens, UniProt O95076 139-225), sequence (O95076 139-225): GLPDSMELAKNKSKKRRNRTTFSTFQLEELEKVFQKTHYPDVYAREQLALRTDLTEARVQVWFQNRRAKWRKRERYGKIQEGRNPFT
PRRX1 (Homo sapiens, UniProt P54821 80-166), sequence (P54821 80-166): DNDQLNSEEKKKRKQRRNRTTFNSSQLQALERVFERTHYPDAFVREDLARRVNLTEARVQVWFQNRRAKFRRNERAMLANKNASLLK
ALX3 (Homo sapiens, UniProt O95076 139-225, N203Q), sequence (O95076 139-225 N203Q): as the sequence (O95076 139-225) above, with N65Q counted along it
ALX1 (Homo sapiens, UniProt Q15699 118-204, L144R), sequence (Q15699 118-204 L144R): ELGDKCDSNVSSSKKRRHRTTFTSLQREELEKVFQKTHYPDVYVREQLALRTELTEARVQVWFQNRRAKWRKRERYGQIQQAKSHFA
ALX3 (Homo sapiens, UniProt O95076 139-225, L168V), sequence (O95076 139-225 L168V): as the sequence (O95076 139-225) above, with L30V counted along it
ALX3 (Homo sapiens, UniProt O95076 139-225, N203S), sequence (O95076 139-225 N203S): as the sequence (O95076 139-225) above, with N65S counted along it
SHOX, sequence (O15266 103-189 R173C): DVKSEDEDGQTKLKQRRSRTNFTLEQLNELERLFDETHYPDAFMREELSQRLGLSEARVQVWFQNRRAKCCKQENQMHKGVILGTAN
ALX3 (Homo sapiens, UniProt O95076 139-225, L168Q), sequence (O95076 139-225 L168Q): as the sequence (O95076 139-225) above, with L30Q counted along it
ALX1 (Homo sapiens, UniProt Q15699 118-204), sequence (Q15699 118-204): as the sequence (Q15699 118-204 L144R) above, with R27L counted along it
PRRX1 (Homo sapiens, UniProt P54821 80-166, F113S), sequence (P54821 80-166 F113S): as the sequence (P54821 80-166) above, with F34S counted along it
PROP1 (Homo sapiens, UniProt O75360 56-141, R99H), sequence (O75360 56-141 R99H): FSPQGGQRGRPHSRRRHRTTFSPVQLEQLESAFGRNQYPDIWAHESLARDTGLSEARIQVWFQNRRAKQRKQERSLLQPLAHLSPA
ALX1 (Homo sapiens, UniProt Q15699 118-204, L144V), sequence (Q15699 118-204 L144V): as the sequence (Q15699 118-204 L144R) above, with R27V counted along it
MSX2 (Homo sapiens, UniProt P35548 130-214, R199I), sequence (P35548 130-214 R199I): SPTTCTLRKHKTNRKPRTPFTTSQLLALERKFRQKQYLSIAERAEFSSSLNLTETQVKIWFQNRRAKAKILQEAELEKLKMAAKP
PROP1 (Homo sapiens, UniProt O75360 56-141), sequence (O75360 56-141): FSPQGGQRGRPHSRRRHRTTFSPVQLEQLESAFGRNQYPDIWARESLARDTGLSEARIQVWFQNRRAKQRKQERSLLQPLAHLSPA
MSX2 (Homo sapiens, UniProt P35548 130-214), sequence (P35548 130-214): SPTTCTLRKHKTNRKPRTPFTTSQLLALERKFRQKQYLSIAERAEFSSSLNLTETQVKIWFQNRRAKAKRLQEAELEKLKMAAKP
PROP1 (Homo sapiens, UniProt O75360 56-141, F88S), sequence (O75360 56-141 F88S): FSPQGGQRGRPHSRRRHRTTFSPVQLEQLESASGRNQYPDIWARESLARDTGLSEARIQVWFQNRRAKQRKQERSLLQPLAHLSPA
HOXC10, sequence (Q9NYD6 254-340): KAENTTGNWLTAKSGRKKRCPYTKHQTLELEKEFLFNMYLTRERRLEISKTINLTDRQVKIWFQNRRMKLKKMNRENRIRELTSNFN

Sequence: CCGCCGAG
- binding signal [1]: 6.43 upbm affinity estimate (log intensity, higher = more binding, comparable within an allelic series)
- binding signal [2]: 6.32 upbm affinity estimate (log intensity, higher = more binding, comparable within an allelic series)
- binding signal [3]: 9.67 upbm affinity estimate (log intensity, higher = more binding, comparable within an allelic series)
- binding signal [4]: 6.49 upbm affinity estimate (log intensity, higher = more binding, comparable within an allelic series)
- binding signal [5]: 6.43 upbm affinity estimate (log intensity, higher = more binding, comparable within an allelic series)
- binding signal [6]: 6.38 upbm affinity estimate (log intensity, higher = more binding, comparable within an allelic series)

Sequence: GAGTCGCC
- binding signal [1]: 6.49 upbm affinity estimate (log intensity, higher = more binding, comparable within an allelic series)
- binding signal [7]: 8.18 upbm affinity estimate (log intensity, higher = more binding, comparable within an allelic series)
- binding signal [8]: 8.37 upbm affinity estimate (log intensity, higher = more binding, comparable within an allelic series)
- binding signal [2]: 6.48 upbm affinity estimate (log intensity, higher = more binding, comparable within an allelic series)
- binding signal [3]: 9.64 upbm affinity estimate (log intensity, higher = more binding, comparable within an allelic series)
- binding signal [4]: 6.47 upbm affinity estimate (log intensity, higher = more binding, comparable within an allelic series)
- binding signal [5]: 6.56 upbm affinity estimate (log intensity, higher = more binding, comparable within an allelic series)
- binding signal [6]: 6.36 upbm affinity estimate (log intensity, higher = more binding, comparable within an allelic series)

Sequence: AGGGTATA
- binding signal [1]: 7.35 upbm affinity estimate (log intensity, higher = more binding, comparable within an allelic series)
- binding signal [2]: 7.42 upbm affinity estimate (log intensity, higher = more binding, comparable within an allelic series)

Sequence: AATTAACC
- binding signal [1]: 11.5 upbm affinity estimate (log intensity, higher = more binding, comparable within an allelic series)
- binding signal [7]: 13.6 upbm affinity estimate (log intensity, higher = more binding, comparable within an allelic series)
- binding signal [9]: 11.6 upbm affinity estimate (log intensity, higher = more binding, comparable within an allelic series)
- binding signal [10]: 11 upbm affinity estimate (log intensity, higher = more binding, comparable within an allelic series)
- binding signal [11]: 12.1 upbm affinity estimate (log intensity, higher = more binding, comparable within an allelic series)
- binding signal [8]: 12.7 upbm affinity estimate (log intensity, higher = more binding, comparable within an allelic series)
- binding signal [2]: 11.5 upbm affinity estimate (log intensity, higher = more binding, comparable within an allelic series)
- binding signal [12]: 11.3 upbm affinity estimate (log intensity, higher = more binding, comparable within an allelic series)
- binding signal [13]: 8.33 upbm affinity estimate (log intensity, higher = more binding, comparable within an allelic series)
- binding signal [14]: 11.9 upbm affinity estimate (log intensity, higher = more binding, comparable within an allelic series)
- binding signal [15]: 9.27 upbm affinity estimate (log intensity, higher = more binding, comparable within an allelic series)
- binding signal [16]: 11.2 upbm affinity estimate (log intensity, higher = more binding, comparable within an allelic series)
- binding signal [17]: 10.4 upbm affinity estimate (log intensity, higher = more binding, comparable within an allelic series)
- binding signal [18]: 12.3 upbm affinity estimate (log intensity, higher = more binding, comparable within an allelic series)
- binding signal [19]: 10.8 upbm affinity estimate (log intensity, higher = more binding, comparable within an allelic series)
- binding signal [20]: 11.1 upbm affinity estimate (log intensity, higher = more binding, comparable within an allelic series)
- binding signal [4]: 8.77 upbm affinity estimate (log intensity, higher = more binding, comparable within an allelic series)
- binding signal [21]: 10.7 upbm affinity estimate (log intensity, higher = more binding, comparable within an allelic series)
- binding signal [22]: 10.3 upbm affinity estimate (log intensity, higher = more binding, comparable within an allelic series)
- binding signal [5]: 10.3 upbm affinity estimate (log intensity, higher = more binding, comparable within an allelic series)
- binding signal [23]: 9.89 upbm affinity estimate (log intensity, higher = more binding, comparable within an allelic series)
- binding signal [24]: 7.52 upbm affinity estimate (log intensity, higher = more binding, comparable within an allelic series)
- binding signal [6]: 7.7 upbm affinity estimate (log intensity, higher = more binding, comparable within an allelic series)
- binding signal [25]: 10.8 upbm affinity estimate (log intensity, higher = more binding, comparable within an allelic series)
- binding signal [26]: 12.1 upbm affinity estimate (log intensity, higher = more binding, comparable within an allelic series)
- binding signal [27]: 8.5 upbm affinity estimate (log intensity, higher = more binding, comparable within an allelic series)
- binding signal [28]: 13.2 upbm affinity estimate (log intensity, higher = more binding, comparable within an allelic series)

Sequence: ACCAAATA
- binding signal [1]: 7.74 upbm affinity estimate (log intensity, higher = more binding, comparable within an allelic series)
- binding signal [29]: 10.8 upbm affinity estimate (log intensity, higher = more binding, comparable within an allelic series)
- binding signal [2]: 7.83 upbm affinity estimate (log intensity, higher = more binding, comparable within an allelic series)
- binding signal [5]: 7.46 upbm affinity estimate (log intensity, higher = more binding, comparable within an allelic series)

Sequence: AATTATCG
- binding signal [1]: 11.5 upbm affinity estimate (log intensity, higher = more binding, comparable within an allelic series)
- binding signal [7]: 13.7 upbm affinity estimate (log intensity, higher = more binding, comparable within an allelic series)
- binding signal [10]: 11 upbm affinity estimate (log intensity, higher = more binding, comparable within an allelic series)
- binding signal [8]: 12.7 upbm affinity estimate (log intensity, higher = more binding, comparable within an allelic series)
- binding signal [2]: 11.6 upbm affinity estimate (log intensity, higher = more binding, comparable within an allelic series)
- binding signal [30]: 12.3 upbm affinity estimate (log intensity, higher = more binding, comparable within an allelic series)
- binding signal [12]: 11.5 upbm affinity estimate (log intensity, higher = more binding, comparable within an allelic series)
- binding signal [13]: 8.39 upbm affinity estimate (log intensity, higher = more binding, comparable within an allelic series)
- binding signal [15]: 9.18 upbm affinity estimate (log intensity, higher = more binding, comparable within an allelic series)
- binding signal [16]: 11.1 upbm affinity estimate (log intensity, higher = more binding, comparable within an allelic series)
- binding signal [31]: 13.4 upbm affinity estimate (log intensity, higher = more binding, comparable within an allelic series)
- binding signal [18]: 12.3 upbm affinity estimate (log intensity, higher = more binding, comparable within an allelic series)
- binding signal [4]: 8.48 upbm affinity estimate (log intensity, higher = more binding, comparable within an allelic series)
- binding signal [21]: 10.8 upbm affinity estimate (log intensity, higher = more binding, comparable within an allelic series)
- binding signal [22]: 10.3 upbm affinity estimate (log intensity, higher = more binding, comparable within an allelic series)
- binding signal [5]: 10.2 upbm affinity estimate (log intensity, higher = more binding, comparable within an allelic series)
- binding signal [23]: 9.82 upbm affinity estimate (log intensity, higher = more binding, comparable within an allelic series)
- binding signal [32]: 13 upbm affinity estimate (log intensity, higher = more binding, comparable within an allelic series)
- binding signal [6]: 7.49 upbm affinity estimate (log intensity, higher = more binding, comparable within an allelic series)
- binding signal [26]: 12 upbm affinity estimate (log intensity, higher = more binding, comparable within an allelic series)
- binding signal [27]: 8.5 upbm affinity estimate (log intensity, higher = more binding, comparable within an allelic series)
- binding signal [28]: 13.2 upbm affinity estimate (log intensity, higher = more binding, comparable within an allelic series)
